About 100 (0.1%) of roughly 96,000 compounds were called active.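 The calls were made as follows: active = displacement above 50% at 20 µM plus a fluorescence interference ratio under 1.5; inactive = the rest.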 The list comes from a sample in which actives are over-represented; it also holds similar structures and randomly drawn compounds. Entries with a potency or affinity are not part of this list.
Molecular target: Bcl-2-like protein 10 (Homo sapiens) (UniProt Q9HD36)
Assay: Bcl-B/TR3 peptide binding disruption – biochemical, fluorescence polarization, FITC-TR3 peptide, selectivity assay for Bfl-1 inhibitor project, primary screen (AID 748);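 also: plate controls were wells without compound for no effect and wells lacking Bcl-B protein for full effect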
Settings: FP displacement of FITC-TR3 peptide from Bcl-B; at 20 µM; active compounds read high

displacement, inactive:
Cc1cccc(C)c1NC(=O)CNc1ccccc1 0.2%, CCOC(=O)c1ccccc1NC(=O)CC(C)CC(=O)O (stereo unspecified) -5.5%, CCOC(=O)C1CCN(C(=O)Nc2ccc3nc(-c4ccco4)c(-c4ccco4)nc3c2)CC1 95.6%, Cc1c(Cl)cccc1-n1c(SCC(=O)NCc2ccccc2Cl)nnc1-c1ccncc1 -10.8%, O=C(Nc1ccc(F)cc1F)c1noc2c1CCC2 46.1%, O=C(O)C(Cc1ccccc1)N1C(=O)c2ccccc2C1=O (stereo unspecified) 9.7%, O=C(CCN1Cc2ccccc2C1)c1ccc2c(c1)OCCO2 0.8%, COCCn1c(SCC(=O)Nc2ccc(Cl)cn2)nc2ccccc21 -17%, CCCC(=O)N1CCc2cc(-c3nc(N)sc3C)ccc21 0.7%, CCN(CC)S(=O)(=O)c1cc(C(=O)O)c(Cl)cc1Cl -5.8%, COc1cc2c(cc1OC)CN(C(C)C(=O)Nc1ccc(NC(C)=O)cc1)CC2 (stereo unspecified) 2.9%, O=C(CSc1ccccc1Cl)c1ccco1 3.7%, Cc1ccc(S(=O)(=O)NC2=C(N3CCN(Cc4ccccc4)CC3)C(=O)c3ccccc3C2=O)cc1 12.6%, Cc1ccc(Cl)cc1N1CCN(C(=O)c2cn(C)c(=O)c3c2c2ccccc2n3C)CC1 -4.3%, CCn1c2ccccc2c2nnc(SCc3cc(=O)n4ccsc4n3)nc21 -0.4%, O=C1c2sc3nc4c(c(=O)n3c2C(=O)N1c1ccccc1)CCC4 7%, CC(=O)Nc1cc(S(=O)(=O)Nc2ccccc2C)c(C)cc1C -3.3%, O=c1c(-c2ccccc2)coc2c(CN3CCCC3)c(O)ccc12 0.4%, CC1Cc2ccccc2N1C(=O)CSc1nc2cc3c(cc2cc1C#N)OCO3 (stereo unspecified) 3.7%, COc1ccc(N2Cc3cccc(C(=O)N4CCOCC4)c3C2=O)cc1 4.6%, Cc1nc2sc3c(c2c(=O)[nH]1)CCC3 -1.1%, CC(=O)c1c(C)[nH]c(C(=O)Nc2c(C)n(C)n(-c3ccccc3)c2=O)c1C 1%, O=C1NC2(CCCCC2)NN1c1ccccc1 -5.6%, Cc1c(C#N)c2ccccc2n1CC(=O)NC(C)c1ccccc1 (stereo unspecified) 2.1%, CCOC(=O)c1cnc(-n2nc(C)cc2C)nc1Nc1ccc(OC)cc1 0.6%, CCS(=O)(=O)/N=C(\N)c1ccccc1 2.5%, COCCn1c(SCC(=O)Nc2nc(C)c(Cl)cc2Cl)nc2ccccc21 -7.3%, CCOC(=O)CCc1c(C)nc2cc(-c3ccccc3OC)[nH]n2c1=O 4%, Cc1ccc(NC(=O)CCn2nc(C)cc2C)c(C)c1 -5%, CC(CC(=O)c1cccs1)CC(=O)c1cccs1 -2.6%, CC1(CC(=O)O)SC(=O)NC1=O (stereo unspecified) -6%, Cc1nn(-c2ccccn2)c2c1-c1nc(N)ncc1CC2 6%, COc1ccccc1-c1nnc(NC(=O)C(C)SC2=NCCS2)s1 (stereo unspecified) -10.4%, COC(=O)c1ccc(N2CCC(C)CC2)c(N)c1 -13.4%, CCc1cn(S(=O)(=O)c2ccccc2OC)nc1N -3.2%, Cc1ccc(NC(=O)c2nc[nH]c2C(=O)Nc2ccc(C)cc2)cc1 4%, O=C(c1cc2c(s1)CCCCC2)N1CCN(c2ncccn2)CC1 -2.1%, CCN(CC)CCC(=O)NC(C)(C)Cc1ccc(O)cc1 -7.8%, COc1ccc(C(=O)CCC(=O)N2CCN(c3ccc(N4CCOCC4)nn3)CC2)cc1 4.3%, Cc1nnc2n(Cc3ccccc3)c(=O)c3c4c(sc3n12)COC(C)(C)C4 4.4%, c1ccc(Sc2cnc3ccccc3n2)cc1 -0.3%, CC(CC(=O)N1CCc2ccccc21)c1ccccc1 (stereo unspecified) 6.2%, CC(=O)c1ccc(NC(=O)c2noc3c2CCCCC3)cc1 -0.9%, Cc1cc(C)c(C)c(S(=O)(=O)NCC(=O)O)c1C 2.8%, Cn1cccc1-c1nc2ccc(NC(=O)c3ccc([N+](=O)[O-])cc3)cc2[nH]1 3.8%, Cc1cc(=O)oc2cc(OCC(=O)N3CCc4ccccc4C3)ccc12 -2.9%, CCOC(=O)c1[nH]c(C(=O)O)c(CCN(CC)CC)c1C 0.1%, CCCOc1cc(C)nc(-c2ccccc2O)n1 -2.4%, CCOC(=O)COc1ccc(S(=O)(=O)N2CCc3ccccc3C2)cc1 0.4%, O=C(COC(=O)CCOc1ccccc1)Nc1ccc(Cl)cn1 16%, c1ccc(CSc2n[nH]c(-c3ccco3)n2)cc1 -8.3%, COc1ccc(CC(=O)OCC(=O)Nc2ncc(Cl)cc2Cl)cc1OC 3%, O=C1CC(SC(=NCc2ccc3c(c2)OCO3)Nc2ccccc2)C(=O)N1c1ccccc1 (stereo unspecified) 0.5%, Clc1ccc2nc(CN3CCCCCC3)cn2c1 -3.6%, COC(=O)CCc1c(C)[nH]c(C(=O)OCc2ccccc2)c1C -0.4%, Cc1cc(C)cc(CC2CC(=O)N(c3ccc(Cl)cn3)C2=O)c1 (stereo unspecified) -1%, Cn1c(SCC(=O)Nc2ccc3nc(SCC(=O)N4CCCC4)sc3c2)nnc1-c1ccccc1 38.1%, COc1ccc(C2=Nn3c(nnc3-c3ccco3)SC2)cc1OC 5.3%, Cc1nc(NC(=O)COC(=O)C(NC(=O)c2ccco2)C(C)C)c(Cl)cc1Cl (stereo unspecified) 24.3%, CCOc1ccccc1N(CC(=O)NC(C)(C)C)C(=O)Cn1nnc(-c2ccc(C)o2)n1 -3.4%, O=C(NCc1ccco1)c1cc(-c2ccc(F)cc2)on1 1.1%, Cn1nnnc1SCCNCc1ccccc1F 1.2%, CSCCC(NC(=O)c1ccco1)C(=O)OCC(=O)Nc1ncc(Cl)c(C)c1Cl (stereo unspecified) 14.7%, O=C(COC(=O)c1cc(-c2ccco2)nc2ccccc12)NCc1ccccc1 -3%, O=C(Nc1ccc(N2CCOCC2)cc1)c1ccc2nc(-c3ccco3)c(-c3ccco3)nc2c1 0%, c1ccc(-c2nn3c(Cn4nnc5ccccc54)nnc3s2)cc1 0%, COc1c(/C=N/Nc2ccc([N+](=O)[O-])cc2[N+](=O)[O-])c(C)nn1-c1ccccc1 -2.4%, COc1ccc(-c2c(C)nn(-c3ccccc3)c2N)cc1 -8%, Cc1c(NC(=O)c2cc(-c3ccccc3)on2)c(=O)n(-c2ccccc2)n1C 1.8%, CC(C)(C)C(=O)CSc1nccc(=O)[nH]1 2.2%, Cn1c(=O)[nH]c(=O)c2c1nc(Br)n2CC(O)c1ccccc1 (stereo unspecified) 6.4%, Cc1cc(NC(=O)COC(=O)C2CCN(S(=O)(=O)c3cccc(Cl)c3Cl)CC2)no1 1.9%, Cc1ccc(S(=O)(=O)N2CCCC2)cc1C(=O)O 27.9%, CC1CN(S(=O)(=O)c2cccc(C(=O)OCc3cc(=O)oc4cc(O)ccc34)c2)CC(C)O1 (stereo unspecified) 16.7%, COC(=O)c1cccc(NC(=O)COC(=O)CSc2nc(C)cc(C)n2)c1 -13.3%, CSc1nnc2n(Cc3ccccc3)c(=O)c3c4c(sc3n12)COC(C(C)C)C4 (stereo unspecified) 1.6%, O=c1[nH]c(NC2CCCCC2)nnc1Cc1ccccc1 -7%, CCn1c(SCc2ccc(C#N)cc2)nnc1-c1cccc(Cl)c1 -1.6%, COc1ccc(CCNc2nc3c(c(=O)n(C)c(=O)n3C)n2C)cc1OC 8.6%, O=C(CN1C(=O)NC2(CCc3ccccc32)C1=O)c1ccc2c(c1)OCCO2 (stereo unspecified) -13.7%, CCCSc1nc(N)c2c3c(sc2n1)CN(C)CC3 26.6%, COc1ccc2nc(COC(=O)c3ccco3)c(C(C)=O)[n+]([O-])c2c1 10.7%, CCCC(=O)Nc1cccc(-c2nc3cc(C)c(C)cc3o2)c1 -1.8%, NC(=O)c1cc(Cc2ccccc2)sc1NC(=O)c1ccco1 0%, COc1cc(C(=O)NCCC(=O)NCCCN2CCCCC2C)cc(OC)c1OC (stereo unspecified) -7%, Cn1c(C(C#N)C(=O)c2ccco2)nc2ccccc21 (stereo unspecified) 13.4%, Cc1ccc(-c2cc(C(F)(F)F)n3nc(C(=O)Nc4c(C)n(C)n(-c5ccccc5)c4=O)cc3n2)cc1 -12.8%, O=C(c1coc(=O)c(Br)c1)N1CCCc2ccccc21 18%, CCCCOC(=O)Cn1c(=O)n(CC(=O)OCCCC)c2ccccc21 3.3%, COC(=O)CSc1nnc(CNS(=O)(=O)c2ccc(Cl)cc2)n1C 8.2%, O=C(O)c1cnn2c(C(F)(F)F)cc(-c3ccco3)nc12 35.7%, Brc1ccc(-c2cn3c(n2)CCc2ccc4cccnc4c2-3)cc1 1%, CC(=O)Nc1ccc(S(=O)(=O)n2nc(-c3ccc(C)cc3)nc2N)cc1 -2.3%, COc1cc(NC(=O)COC(=O)c2nc3nc(C)cc(C)n3n2)cc(OC)c1 0.7%, c1ccc2c(c1)nnn2Cc1nnc2sc(-c3ccncc3)nn12 -19.6%, COc1ccccc1-n1nnnc1SCc1cc2c(cc1Br)OCO2 2.6%, COc1ccc(Cl)cc1C(=O)Nc1ccc(S(=O)(=O)N2CCCC2)cc1 -12.1%, O=C(C1CCCN(Cc2ccncc2)C1)N1CCc2ccccc2C1 (stereo unspecified) -14.9%, CCN1CCN(c2cc(C)c3cc(NC(=O)c4cccnc4Cl)ccc3n2)CC1 25.4%, O=S(=O)(c1ccc(S(=O)(=O)N2CCCN(Cc3ccccc3)C2)cc1)N1CCCCCC1 0.8%, CC(=O)N1CCn2c3c(c(=O)c4cc(C)ccc42)CCC31 (stereo unspecified) 4.4%

Source: PubChem BioAssay AID748 (Sanford-Burnham Center for Chemical Genomics, 2007)
